Screening data: PubChem, Paczesny and Yang Labs, IUPUI and University of Michigan
Shown is part of a subset that was picked to be rich in hits.
ST2 IL33 inh: inhibitors of human ST2 (IL1RL1) binding to IL-33, primary screen, biochemical, AlphaLISA. 2.3% of 78,000 active. inhibition, % for hits at 17 µM. AlphaLISA ST2-Fc/biotin-IL-33 interaction, 1 h; in the data active = inhibition above about 30%
Target sequence (Q01638 whole entry, looked up): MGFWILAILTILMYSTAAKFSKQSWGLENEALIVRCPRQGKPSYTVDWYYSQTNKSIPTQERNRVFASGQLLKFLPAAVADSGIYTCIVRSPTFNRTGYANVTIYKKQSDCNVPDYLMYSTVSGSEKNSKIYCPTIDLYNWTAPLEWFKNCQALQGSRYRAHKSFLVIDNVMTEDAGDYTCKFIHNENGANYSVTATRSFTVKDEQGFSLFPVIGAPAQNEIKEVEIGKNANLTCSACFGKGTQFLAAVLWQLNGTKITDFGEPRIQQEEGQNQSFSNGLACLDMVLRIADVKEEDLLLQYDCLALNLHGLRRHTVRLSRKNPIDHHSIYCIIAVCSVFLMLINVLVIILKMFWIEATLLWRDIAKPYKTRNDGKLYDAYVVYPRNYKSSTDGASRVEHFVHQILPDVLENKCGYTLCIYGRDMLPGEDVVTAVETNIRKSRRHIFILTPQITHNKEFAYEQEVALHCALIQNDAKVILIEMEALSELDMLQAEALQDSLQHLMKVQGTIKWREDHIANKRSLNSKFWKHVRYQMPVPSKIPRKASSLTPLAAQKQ
Large screens that a line does not name were inactive; ! = not confirmed by another sample.

O=C(CN1C(=O)CC(c2ccccc2)Sc2ccccc21)c1ccccc1 (stereo not drawn)	none
CN(Cc1ncccc1C(=O)O)Cc1n[nH]c2c1CCCC2	none
COCCN(Cc1nn(C)cc1Cl)Cc1sccc1C	none
Cn1cc(CCC(=O)N2CCCC(C(=O)Nc3cccc(-c4ccc(F)cc4)c3)C2)cn1 (stereo not drawn)	none
COc1ccc(OC)c(NC(=O)c2c(OC)cccc2OC)c1	ST2 IL33 inh 35.0%
CCS(=O)(=O)c1ccc2oc(=O)c(C=C(O)c3cccs3)nc2c1	none
Cc1ccccc1S(=O)(=O)N1CCN(c2cc(-c3ccc(F)cc3)ncn2)CC1	none
CCC1(CC)OC(c2cccn2-c2ccc([N+](=O)[O-])cc2)Nc2ccccc21 (stereo not drawn)	ST2 IL33 inh 54%
O=[N+]([O-])c1ccc(S(=O)(=O)N2CCN(CCCc3ccccc3)CC2)cc1	ST2 IL33 inh 34.0%
O=C(CN1C(=O)c2ccccc2C1=O)OCc1nc2ccccc2s1	none
CC(C)c1cccc(OCCCN(C)C)c1	none
COc1ccc(/C=C2\SC(=O)N(c3cccc(C)c3)C2=O)cc1	none
COc1cccc(NC(=O)CSCc2ccc(Cl)cc2)c1	none
O=c1cc(-c2ccccc2)c2ccc(O)cc2o1	none
O=[N+]([O-])c1cc2c(cc1CN1CCCCCC1)OCO2	none
O=C(CC1C(=O)NCCN1Cc1ccc(-c2ccccc2)cc1)NCc1ccoc1 (stereo not drawn)	none
O=[N+]([O-])c1ccccc1-c1ccc(/C=C/c2ccncc2)o1	ST2 IL33 inh 49%
CCN1Cc2nc(OC)c(CNC(=O)C3COCCO3)cc2C1=O (stereo not drawn)	none
O=[N+]([O-])c1ccc(C(O)CSc2ncnc3nc[nH]c23)cc1 (stereo not drawn)	none
O=C(CC[C@@H]1CNC(=O)[C@@H]2C[C@H](NC(=O)Nc3ccc(F)cc3F)CN12)NCc1ccc(F)cc1	ST2 IL33 inh 71.0%
COc1ccc(NC(=O)c2noc3c2CCCCC3)cc1	none
CCOc1ccc(NC(=O)C(c2ccccc2)c2ccccc2)cc1	none
CCc1ccc(N2C(=O)c3ccccc3NC2c2cccc([N+](=O)[O-])c2)cc1 (stereo not drawn)	none
CC1CC(=O)C2=C(CCC3(O)C2C(=O)c2cccc(O)c2C3O)C1 (stereo not drawn)	ST2 IL33 inh 31%
CN(Cc1ccccc1)S(=O)(=O)c1ccc2c(c1)CCN2C(=O)CCC(=O)O	none
O=C(Nc1nc2ccc(Cl)cc2s1)c1ccccc1[N+](=O)[O-]	none
CCC(C)NC(=O)C1c2cc(OC)c(OC)cc2C(=O)N2CCc3ccccc3C12 (stereo not drawn)	none
Cc1ccc(C(=O)NCCC(=O)N2CCc3nc(C)n(C)c(=O)c3CC2)cc1	none
CCc1cccc(NC(=O)c2cc3cc4ccc(OC)cc4nc3o2)c1	none
CCOc1ccccc1-c1c(C#N)c(N)nc(OC)c1C#N	none
COc1ccc(C(=O)Nc2ccc3n(c2=O)C[C@H]2C[C@@H]3CN(S(=O)(=O)c3cccc4cccnc34)C2)cc1	none
COc1ccc(S(=O)(=O)N=C2C=C(Nc3cccc(C)c3)C(=O)c3ccccc32)cc1	ST2 IL33 inh 79%
CCCCCC(=O)OC1C=C(CO)C(O)(CO)C2(C)C(O)CCC(C)(C)C12 (stereo not drawn)	none
O=c1[nH]c2c(s1)C(c1ccc(Cl)cc1)C1C3CCC(C3)C1S2 (stereo not drawn)	none
CC1(c2ccccc2)OC(=O)C(=Cc2ccc(O)cc2)C(=O)O1 (stereo not drawn)	none
Cc1ccc(C(=O)N[C@@H]2C=C(C(=O)NCCC(N)=O)C[C@@H](O)[C@@H]2O)cc1	none
Clc1ccccc1OCCCCN1CCNCC1	none
O=C(Cc1ccccc1)Nc1cccc(-c2nc3ccccc3s2)c1	none
CC(C)n1c(=N)c(C(=O)NCc2ccco2)cc2c(=O)n3ccccc3nc21	none
Cc1cc(NC(c2cccc([N+](=O)[O-])c2)c2ccc3cccnc3c2O)no1 (stereo not drawn)	ST2 IL33 inh 33.0%
c1ccc2c(-c3cc(NC4CCNCC4)nc4[nH]ccc34)n[nH]c2c1	ST2 IL33 inh 46%
CC[C@H]1CN(S(=O)(=O)c2ccc(OC)cc2)CC[C@H]1CC(=O)N1CCC(C(=O)OC)CC1	none
O=C(Cn1cnc2c(oc3ccccc32)c1=O)N1CCc2ccccc21	none
CCOC(=O)C1=C(c2ccccc2)OC(N)=C(C#N)C1c1ccccc1F (stereo not drawn)	none
N#Cc1ccc(C(=O)Nc2ccc(-c3nc4ccccc4s3)cc2)cc1	ST2 IL33 inh 32%
Cc1nn(-c2ccc(F)cc2)c(C)c1CN1CCCC(N2CCOCC2)C1 (stereo not drawn)	none
CCOc1cc2c(cc1OCC)C(c1ccc(OC)c(OC)c1)OC(=O)C2 (stereo not drawn)	none
O=C(Nc1ccc(Br)cc1)c1cccs1	none
COC(=N)CN1C(=O)c2ccccc2S1(=O)=O	none
Cn1c(=O)n(C)c2cc(N=Cc3cc(Br)ccc3O)ccc21	ST2 IL33 inh 31%
